About 79,000 compounds went through this panel and 15% of them were active in at least one assay; those are over-represented in the sample as a whole. The source made the active and inactive calls. No stated cut-off is given here; in the data, active means growth inhibition above about 70%; inactive means the rest.
Columns and labels:
[1] = NCI Yeast Anticancer Drug Screen. Data for the mec2-1 strain (AID 157); details: S. cerevisiae mec2-1 strain, active compounds read high
Procedure, shortened: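 Mutant yeast (mec2-1) grown with compound; growth inhibition relative to vehicle control reported.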

[2] = NCI Yeast Anticancer Drug Screen. Data for the rad14 strain (AID 159);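 further: 0% = growth of vehicle-treated control cultures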; details: S. cerevisiae rad14 strain growth inhibition, active compounds read high
Procedure, shortened: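 DNA repair-defective yeast, compound-exposed; % growth inhibition derived by comparison with vehicle-treated controls.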

[3] = NCI Yeast Anticancer Drug Screen. Data for the sgs1 mgt1 strain (AID 161);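 further: 0% = growth of cultures given vehicle only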; details: S. cerevisiae sgs1 mgt1 strain, active compounds read high
Procedure, shortened: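 This yeast growth screen uses a strain with defined DNA-repair lesions; compound-treated growth is compared with vehicle-treated growth.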

[4] = NCI Yeast Anticancer Drug Screen. Data for the CLN2oe strain (AID 163);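 further: 0% = growth of vehicle-only control cultures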; details: S. cerevisiae CLN2oe strain, active compounds read high
Procedure, shortened: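 Compounds are applied to yeast harbouring a defined cell-cycle control change; reduced growth compared with vehicle-treated controls gives the value.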

[5] = NCI Yeast Anticancer Drug Screen. Data for the cln2 rad14 strain (AID 165);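 further: 0% = growth equal to vehicle treated cultures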; details: S. cerevisiae cln2 rad14 strain, active compounds read high
Procedure, shortened: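 Readout is yeast growth inhibition versus vehicle-treated controls, using a strain with cln2 and rad14 alterations exposed to compound.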

[6] = NCI Yeast Anticancer Drug Screen. Data for the bub3 strain (AID 167); details: S. cerevisiae bub3 mutant strain, active compounds read high
Procedure, shortened: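 In this screen, a yeast mutant lacking normal mitotic checkpoint function is challenged with compound. Relative growth versus vehicle gives the inhibition value.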

[7] = NCI Yeast Anticancer Drug Screen. Data for the wt2 strain (AID 169);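 further: 0% = growth of vehicle-treated yeast cultures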; details: S. cerevisiae wt2 strain growth inhibition, active compounds read high
Procedure, shortened: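 Against vehicle-treated controls, the growth of yeast exposed to each compound was compared, and the inhibition was recorded.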

[8] = NCI Yeast Anticancer Drug Screen. Data for the mlh1 strain (AID 171);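 further: 0% = growth of vehicle-treated control cultures of the same strain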; details: S. cerevisiae mlh1 strain growth inhibition, active compounds read high
Procedure, shortened: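 Measured: yeast growth. Reference: vehicle-treated controls. Organism: strain with a defined alteration affecting DNA damage repair or cell cycle control, treated with compound.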

[9] = NCI Yeast Anticancer Drug Screen. Data for the sgs1 strain (AID 173);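 further: 0% = growth of vehicle-only control cultures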; details: S. cerevisiae sgs1 mutant, active compounds read high
Procedure, shortened: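 Each compound was added to cultures of the altered yeast strain. Growth was recorded, and inhibition was derived by comparison with vehicle controls.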

[10] = NCI Yeast Anticancer Drug Screen. Data for the mlh1 rad18 strain (AID 175); details: S. cerevisiae mlh1 rad18 strain growth inhibition, active compounds read high
Procedure, shortened: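 Genetically defined yeast (DNA repair-deficient) exposed to compounds; growth inhibition determined relative to vehicle.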

[11] = NCI Yeast Anticancer Drug Screen. Data for the rad18 strain (AID 177); details: S. cerevisiae rad18 mutant growth inhibition, active compounds read high
Procedure, shortened: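 Vehicle-treated cultures served as the baseline for scoring compound-induced growth inhibition in DNA-repair-mutant yeast.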

[12] = NCI Yeast Anticancer Drug Screen. Data for the rad52 strain (AID 147);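 further: 0% = growth of vehicle-treated control cultures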; details: S. cerevisiae rad52 mutant growth inhibition, active compounds read high
Procedure, shortened: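 The repair-mutant yeast strain was incubated with compounds, then growth was read and inhibition derived relative to vehicle.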

[13] = NCI Yeast Anticancer Drug Screen. Data for the wt1 strain (AID 149);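 further: 0% = growth of vehicle-treated wt1 cultures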; details: S. cerevisiae wt1 strain (SPY 50644) growth inhibition, active compounds read high
Procedure, shortened: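 wt1 strain grown with compound or vehicle; inhibition taken from the growth difference.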

[14] = NCI Yeast Anticancer Drug Screen. Data for the rad50EPP+ strain (AID 151);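 further: 0% = growth of vehicle-treated control cultures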; details: S. cerevisiae rad50 mutant strain, active compounds read high
Procedure, shortened: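 Vehicle-normalised growth inhibition; rad50EPP+ yeast strain, altered in DNA damage repair, compound-treated.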

[15] = NCI Yeast Anticancer Drug Screen. Data for the mgt1 strain (AID 153); details: S. cerevisiae mgt1 mutant growth inhibition, active compounds read high
Procedure, shortened: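 Vehicle-normalized growth inhibition is determined in mgt1 yeast, a strain selected for a defined alteration in DNA repair or cell cycle control.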

[16] = NCI Yeast Anticancer Drug Screen. Data for the rad50 strain (AID 155);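 further: 0% = growth of vehicle-only cultures of the same strain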; details: S. cerevisiae rad50 strain growth inhibition, active compounds read high
Procedure, shortened: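 DNA repair mutant yeast, compound exposure, growth read-out; inhibition is taken relative to vehicle.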

[17] = at 5.0 µM (retest, dose inferred, filed as 0.5)
[18] = at 50.0 µM (retest, dose inferred, filed as 5.0)

Measured: growth inhibition

OC1CSCCCSCCSCCCSC1
active: [6]; [18] 82%
inactive: [1]; at 100.0 µM -29% | [2]; at 1.2 µM -35% | [2]; at 3.7 µM -37% | [2]; at 11.0 µM -28% | [2]; at 33.0 µM -36% | [2]; at 100.0 µM -47% | [3]; [17] -1% | [3]; [18] 4% | [3]; at 50.0 µM 28.7% | [4]; at 1.2 µM -5% | [4]; at 3.7 µM -12% | [4]; at 11.0 µM 3% | [4]; at 33.0 µM 17% | [4]; at 100.0 µM 1% | [5]; [17] 12% | [5]; [18] 25% | [5]; at 50.0 µM 10.7% | [6]; at 1.2 µM -8% | [6]; at 3.7 µM 0% | [6]; [17] 16% | [6]; at 11.0 µM 16% | [6]; at 33.0 µM 64% | [6]; at 50.0 µM 69.2% | [6]; at 100.0 µM 68% | [7]; at 1.2 µM -30% | [7]; at 3.7 µM -17% | [7]; at 11.0 µM -16% | [7]; at 33.0 µM -31% | [7]; at 100.0 µM -22% | [8]; at 1.2 µM -4% | [8]; at 3.7 µM 16% | [8]; at 11.0 µM 2% | [8]; at 33.0 µM 16% | [8]; at 100.0 µM -17% | [9]; at 1.2 µM -9% | [9]; at 3.7 µM -5% | [9]; at 11.0 µM -10% | [9]; at 33.0 µM -14% | [9]; at 100.0 µM -24% | [10]; [17] -22% | [10]; [18] 22% | [10]; at 50.0 µM 26.9% | [11]; at 1.2 µM -30% | [11]; at 3.7 µM -41% | [11]; at 11.0 µM -49% | [11]; at 33.0 µM -49% | [11]; at 100.0 µM -75%

CCCCCCCCCC/C=C\C(=O)O
active: [12]; at 100.0 µM 97% | [13]; at 100.0 µM 97% | [14]; at 100.0 µM 75% | [15]; at 100.0 µM 98% | [16]; at 50.0 µM 78% | [16]; at 100.0 µM 97% | [1]; [18] 74% | [1]; at 50.0 µM 79.8% | [1]; at 100.0 µM 95% | [3]; at 50.0 µM 88.5% | [4]; at 100.0 µM 97% | [5]; [18] 73% | [6]; [18] 73% | [6]; at 50.0 µM 85.8% | [6]; at 100.0 µM 97% | [7]; at 100.0 µM 97% | [8]; at 100.0 µM 97% | [9]; at 100.0 µM 98% | [10]; at 50.0 µM 73.8% | [11]; at 100.0 µM 97%
inactive: [12]; at 1.2 µM -3% | [12]; at 3.7 µM -1% | [12]; at 11.0 µM -9% | [12]; at 33.0 µM -13% | [13]; at 1.2 µM -12% | [13]; at 3.7 µM -18% | [13]; at 11.0 µM -35% | [13]; at 33.0 µM -23% | [14]; at 1.2 µM 0% | [14]; at 3.7 µM -1% | [14]; at 11.0 µM 0% | [14]; at 33.0 µM 62% | [15]; at 1.2 µM -36% | [15]; at 3.7 µM -10% | [15]; at 11.0 µM -22% | [15]; at 33.0 µM -9% | [16]; at 1.2 µM 15% | [16]; at 3.7 µM 10% | [16]; [17] 39% | [16]; at 11.0 µM -5% | [16]; at 33.0 µM 8% | [16]; [18] 68% | [1]; at 1.2 µM 4% | [1]; at 3.7 µM 5% | [1]; [17] 36% | [1]; at 11.0 µM -11% | [1]; at 33.0 µM 49% | [3]; [17] -18% | [3]; [18] 58% | [4]; at 1.2 µM 15% | [4]; at 3.7 µM 25% | [4]; at 11.0 µM 7% | [4]; at 33.0 µM -20% | [5]; [17] 67% | [5]; at 50.0 µM 46.5% | [6]; at 1.2 µM -6% | [6]; at 3.7 µM -15% | [6]; [17] -7% | [6]; at 11.0 µM -29% | [6]; at 33.0 µM -10% | [7]; at 1.2 µM -14% | [7]; at 3.7 µM -15% | [7]; at 11.0 µM -18% | [7]; at 33.0 µM -7% | [8]; at 1.2 µM -10% | [8]; at 3.7 µM -4% | [8]; at 11.0 µM -20% | [8]; at 33.0 µM 10% | [9]; at 1.2 µM -7% | [9]; at 3.7 µM -5% | [9]; at 11.0 µM -9% | [9]; at 33.0 µM 19% | [10]; [17] 37% | [10]; [18] 69% | [11]; at 1.2 µM 0% | [11]; at 3.7 µM 1% | [11]; at 11.0 µM -5% | [11]; at 33.0 µM 19%

Fc1ccc(NC(=S)SCc2ccc3c(c2)OCO3)cc1F
active: [12]; at 11.0 µM 71% | [12]; at 33.0 µM 98% | [12]; at 100.0 µM 97% | [13]; at 33.0 µM 98% | [13]; at 100.0 µM 97% | [14]; at 11.0 µM 96% | [14]; at 33.0 µM 99% | [14]; at 100.0 µM 99% | [15]; at 33.0 µM 99% | [15]; at 100.0 µM 96% | [16]; at 33.0 µM 99% | [16]; [18] 97% | [16]; at 50.0 µM 92.2% | [16]; at 100.0 µM 98% | [1]; at 33.0 µM 99% | [1]; [18] 99% | [1]; at 50.0 µM 91.7% | [1]; at 100.0 µM 98% | [3]; [18] 99% | [3]; at 50.0 µM 92.5% | [4]; at 33.0 µM 99% | [4]; at 100.0 µM 98% | [5]; [18] 99% | [5]; at 50.0 µM 91.8% | [6]; at 33.0 µM 98% | [6]; [18] 99% | [6]; at 50.0 µM 91.8% | [6]; at 100.0 µM 98% | [7]; at 33.0 µM 99% | [7]; at 100.0 µM 94% | [8]; at 33.0 µM 99% | [8]; at 100.0 µM 96% | [9]; at 33.0 µM 99% | [9]; at 100.0 µM 96% | [10]; [18] 98% | [10]; at 50.0 µM 90.5% | [11]; at 11.0 µM 73% | [11]; at 33.0 µM 100% | [11]; at 100.0 µM 98%
inactive: [12]; at 1.2 µM 15% | [12]; at 3.7 µM 9% | [13]; at 1.2 µM 6% | [13]; at 3.7 µM 6% | [13]; at 11.0 µM 66% | [14]; at 1.2 µM 0% | [14]; at 3.7 µM 27% | [15]; at 1.2 µM -3% | [15]; at 3.7 µM 12% | [15]; at 11.0 µM 61% | [16]; at 1.2 µM -9% | [16]; at 3.7 µM 22% | [16]; [17] 23% | [16]; at 11.0 µM 57% | [1]; at 1.2 µM -10% | [1]; at 3.7 µM 2% | [1]; [17] -7% | [1]; at 11.0 µM 49% | [3]; [17] 31% | [4]; at 1.2 µM 8% | [4]; at 3.7 µM 28% | [4]; at 11.0 µM 40% | [5]; [17] 21% | [6]; at 1.2 µM -19% | [6]; at 3.7 µM -11% | [6]; [17] 35% | [6]; at 11.0 µM 42% | [7]; at 1.2 µM -2% | [7]; at 3.7 µM 19% | [7]; at 11.0 µM 58% | [8]; at 1.2 µM -29% | [8]; at 3.7 µM -28% | [8]; at 11.0 µM 53% | [9]; at 1.2 µM -17% | [9]; at 3.7 µM -13% | [9]; at 11.0 µM 59% | [10]; [17] 6% | [11]; at 1.2 µM 20% | [11]; at 3.7 µM 34%
